# Laboratory results reported in PubChem BioAssay AID1159580 (chemical genetic matrix, 2015).
# Out of some 5,500 compounds screened, about 2,000 (36%) were called active. About 18% were inconclusive and are not listed. The list shows a part of the results. A number with no mark means an inactive call. Cut-off read from the data, not from the text of the source: active = normalized growth mostly below about 0.91 (no sharp cut-off); inconclusive = no clear call, values can overlap the other calls; inactive = mostly above about 0.92.
# Test: chemical genetic growth profiling, strain panel (AID 1159580);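 note: tested at 20 µM; growth read once vehicle control cultures reached saturation at 30 °C; 1 = growth at the plate median or of vehicle wells; lower values mean less growth of the strain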
# Settings: growth OD
# [1] = S. cerevisiae deletion strains, locus YAL040C, strain CLN3, active compounds read low
# [2] = S. cerevisiae deletion strains, locus YCL061C, strain MRC1 (second series), active compounds read low
# [3] = S. cerevisiae deletion strains, locus YDR150W, strain NUM1, active compounds read low
# [4] = S. cerevisiae deletion strains, locus YDR363W, strain ESC2, active compounds read low
# [5] = S. cerevisiae deletion strains, locus YER002W, strain NOP16, active compounds read low
# [6] = S. cerevisiae deletion strains, locus YGR078C, strain PAC10, active compounds read low
# [7] = S. cerevisiae deletion strains, locus YMR263W, strain SAP30, active compounds read low
# [8] = S. cerevisiae deletion strains, locus YNL153C, strain GIM3, active compounds read low
# [9] = S. cerevisiae deletion strains, locus YNL175C, strain NOP13, active compounds read low
# [10] = S. cerevisiae deletion strains, locus YNL197C, strain WHI3, active compounds read low
# [11] = S. cerevisiae deletion strains, locus YNL224C, strain SQS1, active compounds read low
# [12] = S. cerevisiae deletion strains, locus YOR083W, strain WHI5 (second series), active compounds read low
# [13] = S. cerevisiae deletion strains, locus YPL055C, strain LGE1, active compounds read low
# [14] = S. cerevisiae deletion strains, locus YMR307W, strain GAS1, active compounds read low
# [15] = S. cerevisiae deletion strains, locus YNL322C, strain KRE1, active compounds read low
# [16] = S. cerevisiae deletion strains, locus YPL241C, strain CIN2, active compounds read low
# [17] = S. cerevisiae deletion strains, locus YGR229C, strain SMI1, active compounds read low
# [18] = S. cerevisiae deletion strains, locus YJR075W, strain HOC1, active compounds read low
# [19] = S. cerevisiae deletion strains, locus YAL013W, strain DEP1, active compounds read low
# [20] = S. cerevisiae deletion strains, locus YBR229C, strain ROT2, active compounds read low
# [21] = S. cerevisiae deletion strains, locus YDL101C, strain DUN1, active compounds read low
# [22] = S. cerevisiae deletion strains, locus YDL134C, strain PPH21, active compounds read low
# [23] = S. cerevisiae deletion strains, locus YEL061C, strain CIN8, active compounds read low
# [24] = S. cerevisiae deletion strains, locus YHR030C, strain SLT2, active compounds read low
# [25] = S. cerevisiae deletion strains, locus YHR087W, strain rtc3, active compounds read low
# [26] = S. cerevisiae deletion strains, locus YJR043C, strain POL32, active compounds read low
# [27] = S. cerevisiae deletion strains, locus YKL190W, strain CNB1, active compounds read low
# [28] = S. cerevisiae deletion strains, locus YLR039C, strain RIC1, active compounds read low
# [29] = S. cerevisiae deletion strains, locus YLR058C, strain SHM2 (second series), active compounds read low
# [30] = S. cerevisiae deletion strains, locus YLR085C, strain ARP6, active compounds read low
# [31] = S. cerevisiae deletion strains, locus YLR262C, strain YPT6, active compounds read low
# [32] = S. cerevisiae deletion strains, locus YML094W, strain GIM5, active compounds read low
# [33] = S. cerevisiae deletion strains, locus YMR219W, strain ESC1, active compounds read low
# [34] = S. cerevisiae deletion strains, locus YNL298W, strain CLA4 (second series), active compounds read low
# [35] = S. cerevisiae deletion strains, locus YNR030W, strain Alg12, active compounds read low
# [36] = S. cerevisiae deletion strains, locus YOL006C, strain TOP1, active compounds read low
# [37] = S. cerevisiae deletion strains, locus YPR135W, strain CTF4, active compounds read low
structure (smiles),measurement,setting,value
CCCCCCCCCC(=O)NC(CN1CCOCC1)[C@H](O)c1ccccc1 (stereo partly drawn),normalized growth,[1],0.989
same,normalized growth,[2],0.987
same,normalized growth,[3],0.977
same,normalized growth,[4],0.942
same,normalized growth,[5],0.963
same,normalized growth,[6],0.97
same,normalized growth,[7],1
same,normalized growth,[8],0.941
same,normalized growth,[9],0.962
same,normalized growth,[10],0.944
same,normalized growth,[11],0.978
same,normalized growth,[12],0.971
same,normalized growth,[13],0.957
CC[C@H](NC(=O)c1c(C)c(-c2ccccc2)nc2ccccc12)c1ccccc1,normalized growth,[1],1.03
same,normalized growth,[3],0.987
same,normalized growth,[4],1.04
same,normalized growth,[5],1.02
same,normalized growth,[14],1.06
same,normalized growth,[8],0.979
same,normalized growth,[9],1.03
same,normalized growth,[10],1.04
same,normalized growth,[11],1
same,normalized growth,[15],0.995
same,normalized growth,[12],1.07
same,normalized growth,[16],0.987
CCCCCCCCCC[Si](C)(C)CCC(=O)NC(Cc1ccc(C)cc1)c1ccccc1 (stereo not drawn),normalized growth,[1],1.03
same,normalized growth,[4],0.974
same,normalized growth,[5],1.11 [resistant] (active)
same,normalized growth,[7],0.998
same,normalized growth,[14],1.01
same,normalized growth,[9],1.05
same,normalized growth,[11],1.17 [resistant] (active)
same,normalized growth,[13],1
N#CC(C#N)=C(N)/C(C#N)=C/c1ccc(O)cc1,normalized growth,[1],0.962
same,normalized growth,[2],0.998
same,normalized growth,[4],0.999
same,normalized growth,[5],1
same,normalized growth,[6],1
same,normalized growth,[17],1.04
same,normalized growth,[18],0.957
same,normalized growth,[7],1
same,normalized growth,[14],1
same,normalized growth,[9],0.999
same,normalized growth,[10],0.989
same,normalized growth,[11],1
same,normalized growth,[15],0.99
same,normalized growth,[12],1.01
same,normalized growth,[13],1
CCOC(=O)/C(C#N)=C/c1ccc(Br)cc1,normalized growth,[19],0.971
same,normalized growth,[20],0.805 (active)
same,normalized growth,[21],0.875 (active)
same,normalized growth,[22],0.972
same,normalized growth,[3],0.893
same,normalized growth,[23],0.754 (active)
same,normalized growth,[6],0.903 (active)
same,normalized growth,[24],0.258 (active)
same,normalized growth,[25],0.821 (active)
same,normalized growth,"S. cerevisiae deletion strains, locus YJL187C, strain SWE1, active compounds read low",0.846 (active)
same,normalized growth,[26],0.851 (active)
same,normalized growth,[18],0.828 (active)
same,normalized growth,[27],0.804 (active)
same,normalized growth,[28],0.646 (active)
same,normalized growth,[29],0.977
same,normalized growth,[30],0.375 (active)
same,normalized growth,[31],0.72 (active)
same,normalized growth,[32],0.828 (active)
same,normalized growth,[33],0.926 (active)
same,normalized growth,[7],0.913
same,normalized growth,[8],0.836 (active)
same,normalized growth,[34],0.717 (active)
same,normalized growth,[15],0.967
same,normalized growth,[35],0.765 (active)
same,normalized growth,[36],0.593 (active)
same,normalized growth,[13],0.865
same,normalized growth,[16],0.717 (active)
same,normalized growth,[37],0.585 (active)
same,normalized growth,"S. cerevisiae strains, strain wild type, active compounds read low",0.954
N#C/C(=C\c1ccc(O)c(O)c1)C(=O)NCc1ccccc1,normalized growth,[19],0.997
same,normalized growth,[1],0.984
same,normalized growth,[2],1
same,normalized growth,[3],1
same,normalized growth,[4],1
same,normalized growth,[5],1.01
same,normalized growth,[6],1.01
same,normalized growth,[18],0.992
same,normalized growth,[7],1.01
same,normalized growth,[14],1
same,normalized growth,[8],1.02
same,normalized growth,[9],1.01
same,normalized growth,[10],1.02
same,normalized growth,[11],0.999
same,normalized growth,[12],1.03
same,normalized growth,[16],1
O=[N+]([O-])c1ccc(Oc2cccc3cccnc23)cc1,normalized growth,[19],1.01
same,normalized growth,[20],1
same,normalized growth,[21],0.942
same,normalized growth,[22],0.993
same,normalized growth,[3],1
same,normalized growth,[23],0.98
same,normalized growth,[6],0.991
same,normalized growth,[24],0.736
same,normalized growth,[25],1
same,normalized growth,[26],0.98
same,normalized growth,[18],1.02
same,normalized growth,[28],0.805
same,normalized growth,[29],1
same,normalized growth,[30],0.959
same,normalized growth,[31],0.799 (active)
same,normalized growth,[32],0.991
same,normalized growth,[33],0.993
same,normalized growth,[7],1
same,normalized growth,[14],0.719
same,normalized growth,[8],0.848 (active)
same,normalized growth,[34],0.892
same,normalized growth,[15],1
same,normalized growth,[35],0.994
same,normalized growth,[36],0.872
same,normalized growth,[13],0.919
same,normalized growth,[16],0.854 (active)
same,normalized growth,[37],0.754
O=[N+]([O-])c1ccc(OCCCOc2ccc([N+](=O)[O-])cc2)cc1,normalized growth,[19],1
same,normalized growth,[20],0.978
same,normalized growth,[21],0.98
same,normalized growth,[3],0.988
same,normalized growth,[23],0.979
same,normalized growth,[6],0.991
same,normalized growth,[17],0.995
same,normalized growth,[24],0.91
same,normalized growth,[25],0.973
same,normalized growth,[26],1.01
same,normalized growth,[18],0.971
same,normalized growth,[27],1
same,normalized growth,[28],0.966
same,normalized growth,[29],0.975
same,normalized growth,[30],0.993
same,normalized growth,[31],0.969
same,normalized growth,[32],0.934
same,normalized growth,[33],0.983
same,normalized growth,[7],1.01
same,normalized growth,"S. cerevisiae deletion strains, locus YNL128W, strain TEP1, active compounds read low",0.996
same,normalized growth,[8],0.995
same,normalized growth,[34],0.961
same,normalized growth,[15],0.99
same,normalized growth,[35],0.979
same,normalized growth,[36],0.97
same,normalized growth,[13],1.02
same,normalized growth,[16],0.953
same,normalized growth,[37],0.932
